The structures appear in SMILES notation. The whole screen tested about 220,000 compounds, of which about 16,000 (7.3%) were called active. Where a call stands in place of a potency, no number is given. Roughly 25% stayed inconclusive and do not appear here. Calls come from the whole dose curve; as a rule, active = well fitted inhibition curve with a large enough effect (not every such curve was filed as active); inconclusive = small, poorly fitted or top-dose-only effect, or another doubt; inactive = no such curve, though single readings can be large or run the other way. The sample as a whole holds a higher share of actives than the screen did.
Potency is the fitted concentration of half-maximal effect.

In the assay the target is Aldehyde dehydrogenase 1A1 (Homo sapiens) (UniProt P00352). The experiment in a line: qHTS Assay for Inhibitors of Aldehyde Dehydrogenase 1 (ALDH1A1). The settings on record: Purified ALDH1A1, NADH fluorescence, propionaldehyde substrate; series mostly up to 75.3 µM.
Chain of Aldehyde dehydrogenase 1A1 (Homo sapiens) (P00352 whole entry, looked up): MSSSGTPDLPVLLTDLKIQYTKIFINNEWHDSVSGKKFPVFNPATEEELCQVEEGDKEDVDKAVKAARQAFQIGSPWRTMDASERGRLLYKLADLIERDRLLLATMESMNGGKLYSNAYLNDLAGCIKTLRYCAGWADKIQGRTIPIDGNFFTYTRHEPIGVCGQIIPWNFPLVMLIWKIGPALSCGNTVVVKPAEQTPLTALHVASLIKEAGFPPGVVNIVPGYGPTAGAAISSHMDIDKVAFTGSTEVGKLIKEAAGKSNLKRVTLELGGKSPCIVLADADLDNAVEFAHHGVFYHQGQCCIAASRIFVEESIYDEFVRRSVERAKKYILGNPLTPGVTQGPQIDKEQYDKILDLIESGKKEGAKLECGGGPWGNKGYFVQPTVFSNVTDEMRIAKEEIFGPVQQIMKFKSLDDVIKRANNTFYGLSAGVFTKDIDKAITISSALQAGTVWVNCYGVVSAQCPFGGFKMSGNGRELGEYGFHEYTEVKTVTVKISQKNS
For `CC(C)CCN1CCN(Cc2cn[nH]c2C2CCCCC2)CC1CCO` (stereo unspecified), the Potency entry is “inactive”.

`CCNC(=O)NNC(=O)C1CC(c2cccs2)=NO1` (stereo unspecified): the Potency result was “inactive”.

For the molecule `CSc1sc(C(=O)NC(=O)NCc2cccnc2)c(C)c1-c1ccon1`, the Potency result was “inactive”.

Take `NC1=NC2(CCCCC2)N(c2ccc(F)cc2F)C(N)=N1`: the Potency result was “inactive”.

On to `CCCCN(CC)CCCNC(=O)c1ccc(CSc2nc3ccncc3[nH]2)cc1`, for which the Potency result was “inactive”.

`O=C(CN1CCN(c2ccc(Cl)cc2)CC1)N1CCCC1`: the Potency result was “inactive”.

On to `CCOCC(=O)Nc1ncc(S(=O)(=O)c2ccc([N+](=O)[O-])cc2)s1`, for which the Potency is 3.55 µM (active).

Take `COc1cc(NC(=O)CSc2nnc3ccc(-c4ccncc4)nn23)cc(OC)c1`: the Potency entry is “inactive”.

For `COc1ccc(C2/C(=C(/O)c3ccc(OC(C)C)cc3)C(=O)C(=O)N2CCCN2CCOCC2)cc1` (stereo unspecified), the Potency is 25.1 µM (active).

On to `CCOc1ccc(C(=O)N(Cc2ccc(N(C)C)cc2)C2CCS(=O)(=O)C2)cc1` (stereo unspecified), for which the Potency was 12.6 µM (active).

For the molecule `CC(OC(=O)c1ccccc1N1C(=O)C2C3CCC(C3)C2C1=O)C(=O)c1ccccc1` (stereo unspecified), the Potency entry was “inactive”.

For `CNc1nc(Nc2ccc(C)c(Cl)c2)nc(N)c1[N+](=O)[O-]`, the Potency entry is “inactive”.

As for `O=C(c1cc(-c2ccccc2O)on1)N1CCCC1`, the Potency result was “inactive”.

Take `CCCCOc1ccc(C(=O)NCc2ccco2)cc1`: the Potency entry is “inactive”.

As for `O=[N+]([O-])c1ccc2c(c1)C(N1CCOCC1)/C(=C/C1(O)CCCCC1)O2` (stereo unspecified), the Potency is 10 µM (active).

`O=C(CSc1ccccn1)Nc1nc2c(ccc3ccccc32)s1`: the Potency result was “inactive”.

As to `Cc1nn(C)cc1/C=C1\CCC/C(=C\c2cn(C)nc2C)C1=O`, the Potency was 28.2 µM (active).

For the molecule `COc1ccc(C(F)(F)F)cc1N/C=C\c1nnnn1-c1ccc(C)cc1`, the Potency is 25.1 µM (active).

For the molecule `Cc1cc(C)cc(C(=O)N(CCc2ccccc2)C2=CC3CCC(C2)N3C)c1` (stereo unspecified), the Potency result is “inactive”.

Take `CC(CNC(=O)c1ccc(Br)o1)NC(=O)c1ccc(Br)o1` (stereo unspecified): the Potency is 28.2 µM (active).

Turning to `Cn1c(=O)c2c(nc(N3CCCCCC3)n2CC(=O)c2ccc(Br)cc2)n(C)c1=O`, the Potency entry is “inactive”.

On to `CC(=O)c1c(C)[nH]c(C(=O)OCC(=O)NCCC(C)C)c1C`, for which the Potency result is “inactive”.

Consider `O=C(O)c1ccc(/C=N/NC(=S)NCc2ccccc2)cc1`, for which the Potency result is “inactive”.

On to `O=C1CCC[C@@H]2CC(N3CCCCC3)C[C@@H]3CCN1[C@H]23` (stereo partly specified), for which the Potency entry is “inactive”.

For the molecule `CN(C)CCn1c(=S)[nH]c2ccc(Cl)cc2c1=O`, the Potency result was “inactive”.

Take `O=C(Nc1cccc(Cl)c1)OCc1ccccn1`: the Potency result was “inactive”.

On to `CCN(C(=O)COC(=O)/C=C/c1nc2ccccc2s1)C1CCS(=O)(=O)C1` (stereo unspecified), for which the Potency result is “inactive”.

Regarding `COc1ccc(C(=O)Nc2ccc3c(c2)OCO3)cc1OC`, the Potency entry is “inactive”.

On to `Cc1nc(-c2ccc(Cl)cc2)sc1C(=O)CBr`, for which the Potency is 12.6 µM (active).

In the case of `CN(C)CCOc1ccc(Cl)cc1C(C)(C)C`, the Potency entry is “inactive”.

For the molecule `CCC(C)(C)NC(=O)C1c2ccccc2Oc2ccccc21`, the Potency result is “inactive”.

For the molecule `O=C(CNS(=O)(=O)c1cccc(C(F)(F)F)c1)Nc1ccccc1F`, the Potency was 31.6 µM (active).

In the case of `COc1ccc(-c2nnc3ccc(SCc4ccccc4)nn23)cc1`, the Potency entry was “inactive”.

In the case of `O=C(c1cccc(F)c1)N1CCC2(CC1)CCN(c1ccccc1)CC2`, the Potency entry was “inactive”.

Take `CCCCNC(=O)C1CCC(CNS(=O)(=O)c2ccc(NC(C)=O)cc2)CC1` (stereo unspecified): the Potency entry is “inactive”.

Regarding `CCOC(=O)CN/C=C(\C#N)c1ccc(F)cc1`, the Potency result is “inactive”.

As to `Cc1cc(NC(=O)CCC2COc3ccccc3O2)no1` (stereo unspecified), the Potency entry is “inactive”.

Take `O=C(/C=C/c1c(Cl)cccc1Cl)NCc1ccccc1`: the Potency entry was “inactive”.

Take `Cn1c(N)c(C(=O)COC(=O)c2cnc(Cl)c(Cl)c2)c(=O)n(C)c1=O`: the Potency is 8.91 µM (active).

Consider `Cc1cc(OC(=O)c2ccccc2Cl)ccc1N1C(=O)CCC1=O`, for which the Potency result was “inactive”.

Regarding `Oc1ccccc1C=NC1CCCCC1N=Cc1ccccc1O` (stereo unspecified), the Potency entry was “inactive”.

Regarding `C=CCOCCN(C)C1=NS(=O)(=O)c2ccccc21`, the Potency entry is “inactive”.

In the case of `NC(N)=NCCCc1cn(CC(=O)N2CCNCC2)nn1`, the Potency result is “inactive”.

As to `Cc1nn(Cc2ccc(Cl)cc2)c(Cl)c1/C=N/NC(=O)c1cccnc1`, the Potency entry is “inactive”.

Turning to `CCCCn1c(=S)[nH]c2ccccc2c1=O`, the Potency entry is “inactive”.

With `COc1ccccc1NC(=O)C1=C(C)NC(=O)NC1c1ccc(C)s1` (stereo unspecified), the Potency result was “inactive”.

As for `Cc1nnc(SC(C(=O)Nc2cc(Cl)cc(Cl)c2)c2ccccc2)[nH]c1=O` (stereo unspecified), the Potency result is “inactive”.

As to `COC(=O)CNC(=O)c1ccc2c(c1)S(=O)(=O)c1ccccc1C2=O`, the Potency was 11.2 µM (active).

On to `CCCCc1ccc(S(N)(=O)=O)cc1`, for which the Potency entry was “inactive”.

Turning to `CC(NC(=S)NC1CCCCC1)C(c1ccccc1)N1CCOCC1` (stereo unspecified), the Potency result is “inactive”.

`CCSc1sc(CC)cc1C=O`: the Potency result was “inactive”.

In the case of `Cc1ccc(C(=O)NCC2CCCO2)o1` (stereo unspecified), the Potency entry was “inactive”.

For `Cc1ccc2c(c1)C1CN(C)CCC1N2C(=S)Nc1ccc(Cl)cc1Cl` (stereo unspecified), the Potency result was “inactive”.

For the molecule `Cc1ccccc1CC1(CO)CCCN(C(=O)c2cc(-c3ccccc3)no2)C1` (stereo unspecified), the Potency entry was “inactive”.

Consider `CC1CCCN(C(=O)c2ccc3c(c2)C(=O)N(CCC2=CCCCC2)C3=O)C1` (stereo unspecified), for which the Potency is 0.501 µM (active).

Regarding `CCC(=O)NCc1cc(-c2nn(C)c(=O)c3ccccc23)ccc1OC`, the Potency result is “inactive”.

With `COc1ccccc1C(=O)Nn1c(-c2cccs2)nc2ccccc2c1=O`, the Potency entry was “inactive”.

With `C=CCSC1=C(C#N)C(c2cc(Br)c(O)c(OC)c2)CC(=O)N1` (stereo unspecified), the Potency is 25.1 µM (active).

In the case of `CCC1SC(CC)C(=O)N(CC(=O)NC2CCCCC2)C1=O` (stereo unspecified), the Potency entry was “inactive”.

With `CN(C)c1ccc(/C=C/C(=O)c2ccc(O)cc2)cc1[N+](=O)[O-]`, the Potency was 17.8 µM (active).

As for `CCCCOC(=O)c1[nH]c(C)c(C(=O)OC)c1C`, the Potency entry was “inactive”.

In the case of `Cc1ccc(NC(=S)N(CCN(C)C)Cc2cccs2)cc1C`, the Potency result was “inactive”.

On to `O=C(CN1CCN(c2ccc(O)cc2)CC1)Nc1cc(S(=O)(=O)N2CCOCC2)ccc1Cl`, for which the Potency is 25.1 µM (active).

With `COc1ccc(-c2nc(N)sc2C2(O)C(=O)Nc3c(Br)cc(F)cc32)cc1OC` (stereo unspecified), the Potency was 11.2 µM (active).

For `O=[N+]([O-])c1ccccc1SNc1ccccn1`, the Potency was 20 µM (active).

Turning to `COc1cc(-c2nnn(CC(=O)NCc3ccccc3)n2)cc(OC)c1OC`, the Potency entry was “inactive”.

As for `COC(=O)Cc1c(O)ccn(Cc2cccc(C(F)(F)F)c2)c1=O`, the Potency result was “inactive”.

Take `CCc1ccc(CN2C(=O)c3ccccc3C2C(=O)NCC2CCCO2)cc1` (stereo unspecified): the Potency result is “inactive”.

Take `O=C(CSc1ncccn1)NCCc1ccccc1`: the Potency result is “inactive”.

As to `CS(=O)(=O)c1ccc2nc(NC(=O)CN3CCCCCC3)sc2c1`, the Potency result was “inactive”.

For `CCn1c(SCC(=O)c2ccc(Cl)s2)nnc1-c1cccs1`, the Potency result is “inactive”.

For `Cc1ccc(C(=O)c2c(NC(=O)c3ccncc3)sc3c2CCCC3)cc1`, the Potency result is “inactive”.

For the molecule `Cc1c(NC(=O)Nc2ccccc2)cccc1[N+](=O)[O-]`, the Potency result was “inactive”.

On to `CCn1c(SCC(=O)Nc2nccs2)nnc1-c1ccco1`, for which the Potency result was “inactive”.

For the molecule `CCc1ccc(C2C(C#N)=C(N)Oc3n[nH]c(CC(=O)OC)c32)cc1` (stereo unspecified), the Potency result was “inactive”.

`COc1cc(NC(=O)COC(=O)c2cnc(C)cn2)c(C)cc1[N+](=O)[O-]`: the Potency entry was “inactive”.

For the molecule `N/C(=N\OC(=O)CCc1ccccc1)c1cccnc1`, the Potency entry was “inactive”.

Take `CN(C)CCSc1nc(N)c2c3c(sc2n1)COC(C)(C)C3`: the Potency entry was “inactive”.

Turning to `CCOC(=O)N1CCN(Cc2nc(Cc3cccc(C(F)(F)F)c3)no2)CC1`, the Potency result is “inactive”.

`CC(O)c1cccc(NC(=O)Cc2cccc3ccccc23)c1` (stereo unspecified): the Potency entry is “inactive”.

On to `C/C(CCc1ccccc1)=N\NC(=O)c1ccc(CN2CCOCC2)cc1`, for which the Potency is 25.1 µM (active).

`OCCC1CN(Cc2cnc(-c3ccccc3)s2)CCN1CCc1ccccc1` (stereo unspecified): the Potency result is “inactive”.

For `CC1Cc2cc(/C(O)=C3\C(=O)C(=O)N(CCN4CCOCC4)C3c3ccccc3F)ccc2O1` (stereo unspecified), the Potency result is “inactive”.

In the case of `CC(=O)c1ccc(-c2nnc(CCC(=O)N(C)Cc3cnc4ccccn34)o2)s1`, the Potency entry is “inactive”.

As for `O=c1cc(O)nc(SCc2ccccc2Cl)[nH]1`, the Potency entry is “inactive”.

Consider `O=C1C(=O)N(c2ccccc2)c2ccccc21`, for which the Potency is 6.31 µM (active).

As to `Cc1ccc(C(=O)N2CCCC(c3ccccc3)=N2)cc1`, the Potency result is “inactive”.

Regarding `Fc1cccc(Cl)c1CSc1ccc(-c2ccco2)nn1`, the Potency is 20 µM (active).

Regarding `NS(=O)(=O)c1ccc(NC(=O)COC(=O)c2ccco2)cc1`, the Potency result is “inactive”.

With `O=P(O)(O)C(O)c1ccc2ccccc2c1` (stereo unspecified), the Potency result is “inactive”.

`O=C(NCc1ccccc1)C1=C[C@@H](c2ccc(C(F)(F)F)cc2)C[C@@H](OCc2ccc(CO)cc2)O1`: the Potency entry is “inactive”.

For the molecule `Nc1ncc(-c2cc3ccccc3oc2=O)s1`, the Potency was 11.2 µM (active).

In the case of `COC(=O)c1c(C)[nH]c(C)c1-c1ccc([N+](=O)[O-])cc1`, the Potency result was “inactive”.

Regarding `O=C(Nc1ccc(CSc2ccccc2)cc1)c1ccc(CN2CCOCC2)cc1`, the Potency result was “inactive”.

Regarding `Cc1cccc(C(=O)OC(C)CN2CCN(C)CC2)c1` (stereo unspecified), the Potency entry is “inactive”.

For `O=C(Cc1cc(=O)[nH][nH]1)N/N=C/c1ccccc1[N+](=O)[O-]`, the Potency entry was “inactive”.

As to `CCOC(=O)c1ccccc1NC(=S)N1CCC(C(N)=O)CC1`, the Potency entry was “inactive”.

Consider `Cc1c(/C=N\NC(=O)c2cc3ccccc3o2)c2ccccc2n1C`, for which the Potency result is “inactive”.

Take `Cc1ccc(NC(=O)CNCc2ccccn2)cc1S(=O)(=O)N(C)C`: the Potency entry is “inactive”.

`COc1ccc(C(C)=O)cc1COC(=O)Cn1cnc2ccccc2c1=O`: the Potency is 20 µM (active).

For `O=C(CCc1ccccc1)NNC(=O)c1ccc(Br)cc1`, the Potency result was “inactive”.

For the molecule `OC[C@H]1O[C@@H](n2cnc3c(NC4CCCC4)ncnc32)[C@H](O)[C@H]1O`, the Potency entry is “inactive”.

For the molecule `O=c1c2ccccc2nnn1CSc1nnnn1-c1ccccc1`, the Potency result was “inactive”.

For `CCCCSc1nc2ccccc2[nH]1`, the Potency entry is “inactive”.

On to `NS(=O)(=O)c1ccc(NC(=O)COC(=O)c2ccc(Cl)nc2)cc1`, for which the Potency entry is “inactive”.

As for `Oc1c(C(c2ccccn2)N2CCOCC2)ccc2cccnc12` (stereo unspecified), the Potency result is “inactive”.

For the molecule `Cc1ccc(/C=N/NC(=O)Cn2ccc(C(F)(F)F)n2)o1`, the Potency entry was “inactive”.

For the molecule `COc1ccc(OCC(=O)Nc2ccc(N3CCC(C)CC3)cc2)cc1`, the Potency result was “inactive”.

For the molecule `CC(CC(=O)C1C(C)C=CCC1(C)C)NNC(N)=O` (stereo unspecified), the Potency result was “inactive”.

Turning to `COc1ccc(OC)c(S(=O)(=O)NCCC(C)C)c1`, the Potency was 14.1 µM (active).

As for `CC1CC(C)CN(CCC(=O)Nc2ccc3c(c2)CCC3)C1` (stereo unspecified), the Potency result is “inactive”.

The values are drawn from PubChem BioAssay AID1030 (National Center for Advancing Translational Sciences (NCATS), 2008).
